# Data published in PubChem BioAssay AID434970 (Sanford-Burnham Center for Chemical Genomics, 2010).
# Screen size: about 11,000 compounds; about 310 (2.8%) were called active. Rule as the data show it: active = activity change below about -85%; inactive = the rest. The sample as a whole holds a higher share of actives than the screen did.
# Test system: intestinal alkaline phosphatase [Mus musculus]
# Test: mouse intestinal phosphatase enzyme activation – biochemical, luminescence, single concentration, confirmation (AID 434970)
# Settings: purified mouse IAP, CDP-Star luminescence, 30 min, at 10 µM; activation factor: measured here: IAP activation factor, stronger effect = higher value; activity change, negative = activation: stronger effect = lower value
Compound,activation factor,"activity change, negative = activation"
Cc1ccc(S(=O)(=O)N(CC(=O)Nc2cccc(N(C)S(C)(=O)=O)c2)c2ccc(Cl)c(Cl)c2)cc1,1.73,-73.1% (inactive)
COCCN(C(=O)C(F)(F)F)C(C(=O)NC1CCCCC1)c1ccco1 (stereo not given),0.978,2.15% (inactive)
COc1ccc(OC)c(S(=O)(=O)N2CCC(C(=O)Nc3cccc(C(F)(F)F)c3)CC2)c1,1.61,-60.9% (inactive)
Cc1ccc(OC(F)F)c(NC(=O)Nc2cccc(C(F)(F)F)c2)c1,1.6,-60.4% (inactive)
O=C(Nc1ccc2c(c1)CCC2)Nc1ccccc1F,1.69,-68.5% (inactive)
COC(=O)c1sccc1NC(=O)c1cc(OC)cc(OC)c1,0.928,7.2% (inactive)
Cc1cccc(N/C(N)=N/c2nc(C)cc(C)n2)c1,1.05,-4.7% (inactive)
O=S(=O)(Nc1ccccc1)c1ccc(Oc2ncc(C(F)(F)F)cc2Cl)cc1,0.903,9.65% (inactive)
O=C(COC(=O)c1cccnc1SCC(=O)NCc1ccccc1)NCc1ccccc1,0.985,1.5% (inactive)
Cc1cccc(NC(=O)/C(=C\c2ccco2)NC(=O)c2cccs2)c1,0.978,2.15% (inactive)
COc1ccc(Cc2nn[nH]n2)cc1,1.18,-17.9% (inactive)
O=C(c1ccc(F)cc1)N1CCN(Cc2ccccc2Br)CC1,0.984,1.55% (inactive)
CCn1nnnc1SCC(=O)Nc1ccc2c(c1)OCO2,0.992,0.8% (inactive)
CCc1ccc(NC(=O)C2CCN(S(=O)(=O)c3ccc4c(c3)CC(C)N4C(C)=O)CC2)cc1 (stereo not given),1.49,-48.7% (inactive)
O=C(Cc1cccc2ccccc12)NNC(=O)Nc1cccc(Cl)c1,0.964,3.65% (inactive)
Cc1ccc(NC(=O)NCC2CCN(Cc3cccc(Cl)c3)CC2)cc1Cl,1.87,-87.3% (active)
COC(=O)c1ccc(CNC(=O)Cn2cnc3c(NCc4ccccc4)ncnc32)cc1,0.989,1.05% (inactive)
CC(=O)NC1CC2CCCC(C1)N2C(=O)Nc1ccc(Cl)c(C(F)(F)F)c1 (stereo not given),1.13,-13% (inactive)
CC1(C)N=C(SCC(=O)Nc2ccccc2)C(c2ccc(Cl)cc2)=N1,0.943,5.75% (inactive)
CCOC(=O)C1=CN(Cc2cccc(-c3ccc4c(c3)OCO4)c2)S(=O)(=O)N(C)C1C (stereo not given),1,-0.3% (inactive)
O=C(CCCOc1ccccc1)Nc1nnc(C2CCCO2)s1 (stereo not given),1.01,-1.15% (inactive)
Cc1ccc(NC(=O)NC2CCCCCCC2)cc1C,2.56,-156% (active)

Compound,activation factor,"activity change, negative = activation"
C#CCOCCOCCOCCNc1nc(N2CCN(C(=O)CCCCCCCCCCNC(=O)[C@H](CCCN=C(N)N)n3cc(C[C@@H](C)CC)nn3)CC2)nc(N2CCN(C(=O)CCCCCCCCCCNC(=O)[C@@H]([C@H](C)CC)n3cc(CCCCCN)nn3)CC2)n1,6.19,-519% (active)
O=C(Nc1ccc2c(c1)N(Cc1ccccc1)C(=O)c1ccccc1S2)NC1CC1,2.45,-145% (active)
CCCN1C2CCCC1CC(NC(=O)Nc1cccc(C(C)=O)c1)C2 (stereo not given),1.05,-5.35% (inactive)
CC(=O)N1CCN(c2ccc(NCc3ccc(C)cc3)cc2)CC1,1.09,-9.45% (inactive)
CC[C@]12c3[nH]c4ccc(OC)cc4c3CCN1C(=O)C(CC(=O)NCCC1=CCCCC1)C[C@@H]2C(=O)N1CCN(C(=O)C2CC2)CC1 (stereo not given in full),1.01,-1.4% (inactive)
O=C(Nc1ccc(Cl)c(Cl)c1)Nc1cc(S(=O)(=O)N2CCOCC2)ccc1N1CCCC1,2.53,-153% (active)
CC1OC23CCCCC2C(C#N)(C(=N)O3)C1(C#N)C#N (stereo not given),0.959,4.1% (inactive)
CC[C@]12c3[nH]c4cc(-c5ccco5)ccc4c3CCN1C(=O)[C@@H](CC(=O)NCc1ccco1)C[C@@H]2C(=O)N1CCN(C(=O)C2CC2)CC1,1.23,-22.7% (inactive)
O=C(NCCc1ccc(F)cc1)N1CCOCC1,1.01,-0.6% (inactive)
CC(NC(=O)CCSc1nc(-c2ccco2)cc(C(F)(F)F)n1)c1ccccc1 (stereo not given),0.94,6% (inactive)
COc1ccc(CC(NC(C)=O)C(=O)NC2CCN(C(=O)c3cnccn3)CC2)cc1 (stereo not given),0.93,7% (inactive)
Cc1ccc(SCc2nc3ccccc3n2CC(=O)Nc2ccccc2)cc1,1.56,-56% (inactive)
S=C(NCCCc1ccccc1)Nc1ccccc1Cl,1.26,-26.2% (inactive)
O=C(NC1CCCCCCC1)c1cnccn1,0.972,2.85% (inactive)
COc1ccc(Cc2nnc(NC(=O)C3CCCO3)s2)cc1OC (stereo not given),1.01,-1.15% (inactive)
O=C(Nc1ccc(F)cc1)Nc1csc2ccccc12,1.94,-93.7% (inactive)
CC(C)C(=O)Nc1nnc(SCC(=O)NCc2cccs2)s1,0.976,2.4% (inactive)
CC1CCN(C(c2cccs2)c2nnnn2Cc2ccccc2)CC1 (stereo not given),0.984,1.65% (inactive)
Cc1ccc(NC(=O)C2CC(=O)n3c(nc4ccccc43)N2)cc1C (stereo not given),2.2,-120% (active)
COc1ccc(NC(=O)Nc2ccc3c(c2)C(=O)N([C@H](C)CO)C[C@H](C)[C@@H](CN(C)C(=O)Nc2ccccc2)O3)cc1,1.59,-59.5% (inactive)
COc1cc(-c2nnc3n2N=C(c2ccccc2)CS3)cc(OC)c1OC,0.996,0.4% (inactive)
CCc1ccc(NC(=O)c2sccc2-n2cccc2)cc1,1.04,-4.35% (inactive)

Compound,activation factor,"activity change, negative = activation"
CCCN1Cc2cc(OC)ccc2-c2ccccc2S1(=O)=O,1.13,-13.1% (inactive)
CNC[C@@H]1Oc2ccc(NC(=O)Nc3cccc4ccccc34)cc2C(=O)N([C@@H](C)CO)C[C@@H]1C,2.43,-143% (active)
O=C(Nc1ccc(Cl)c(Cl)c1)Nc1ccc(Br)cc1F,2.24,-124% (active)
CCn1c(NCc2ccc(N(C)C)cc2)nc2ccccc21,1.11,-10.6% (inactive)
CCCCNS(=O)(=O)CCNCCc1ccccc1,1.1,-10.1% (inactive)
Cc1ccc(C)c(CN2CCC(CNC(=O)Nc3ccc(F)c(Cl)c3)CC2)c1,1.98,-97.9% (active)
CCOC(=O)c1cccc(NC(=O)Nc2cc(OC)ccc2OC)c1,1.69,-68.8% (inactive)
CCc1ccc(NC(=O)NCC2CCN(Cc3cccc(Cl)c3)CC2)cc1,2.2,-120% (active)
O=C(Cn1cnc2c(NCc3ccccc3)ncnc21)NCc1ccccc1,0.932,6.8% (inactive)
OCCN1CCN(C(=S)c2ccc(Cl)c(Cl)c2)CC1,0.845,15.5% (inactive)
CSc1cccc(NC(=O)Nc2nc3c(C)cccc3s2)c1,1.45,-45% (inactive)
CC(C)(C)N(C(=O)Cn1nnc(-c2ccc(F)cc2)n1)C(C(=O)NC1CCCC1)c1ccncc1 (stereo not given),0.935,6.5% (inactive)
CCOC(=O)c1ccc(NC(=O)NCCc2ccccc2OC)cc1,2.01,-101% (active)
CC(Cc1cccs1)NC(=O)Nc1ccc(Cl)c(Cl)c1 (stereo not given),0.945,5.6% (inactive)
COCCCNC(=O)CCSc1ccc(Cl)cc1,0.897,10.3% (inactive)
O=C1c2ccccc2[C@@H]2C[C@@H](O)[C@H](Nc3cccc(Cl)n3)CCN12,1.01,-0.85% (inactive)
Cc1cc(C)cc(NC(=O)NC2CCCCCCC2)c1,3.37,-237% (active)
O=S(=O)(c1ccc(F)cc1)N1CCN(CC(O)COCc2cccs2)CC1 (stereo not given),0.928,7.2% (inactive)
Cc1ccc(S(=O)(=O)NNC(=O)C2CCN(S(=O)(=O)c3ccc(C)cc3)CC2)cc1,0.962,3.85% (inactive)
COc1cccc(C(=O)OCC(=O)Nc2ccccc2N2CCOCC2)c1,0.909,9.1% (inactive)
Cc1ccc(NC(=O)NCC2CCN(Cc3cccc(Cl)c3)CC2)c(Cl)c1,2.2,-120% (active)
O=C1NC2(CCCCC2)C(=O)N1c1ccccc1,1.08,-7.85% (inactive)

Compound,activation factor,"activity change, negative = activation"
Cc1csc(C(=O)O)c1-n1cccc1,0.908,9.2% (inactive)
COC(=O)c1ccc(Nc2cc(C)nc3ncnn23)cc1,1.03,-3.5% (inactive)
CC(=O)Nc1ccc(Nc2nc(C)nc3c2oc2ccccc23)cc1,1.01,-1.3% (inactive)
FC(F)Sc1ccc(NC(=S)NC2CCCCC2)cc1,1.25,-24.7% (inactive)
COc1ccc(OC)c(NC2=NC3(CCCC3)N=C(N)N2)c1,1.22,-21.9% (inactive)
O=C(CSc1nnc(-c2ccco2)n1Cc1ccco1)NCc1ccccc1,1.11,-11.1% (inactive)
Cc1ccc(C(C)NC(=S)NCc2ccc(F)cc2)c(C)c1 (stereo not given),1.39,-38.5% (inactive)
CC1=C(C(N)=O)C(c2cccnc2)n2nc(-c3cccc(Cl)c3)nc2N1 (stereo not given),0.96,4% (inactive)
CCCc1cc(=O)[nH]c(SCC(=O)N(C)CC(=O)Nc2ccccc2CC)n1,0.825,17.6% (inactive)
COc1ccc(NC(=O)Nc2ccc3c(c2)C(=O)N([C@@H](C)CO)C[C@@H](C)[C@@H](CN(C)S(=O)(=O)c2cccs2)O3)cc1,1.76,-75.9% (inactive)
CNC[C@@H]1Oc2ccc(NC(=O)Nc3ccccc3)cc2C(=O)N([C@@H](C)CO)C[C@H]1C,1.61,-61.5% (inactive)
Cc1ccccc1-n1nc(C(=O)O)c(C)c(C#N)c1=O,0.98,2.05% (inactive)
CN(CC(=O)Nc1cccc(Cl)c1)S(=O)(=O)c1ccc2[nH]c(=O)oc2c1,0.26,74.1% (inactive)
N/C(COc1cccc(Cl)c1)=N\NS(=O)(=O)c1ccccc1,0.875,12.6% (inactive)
CCOC(=O)c1cccc(NC(=O)CCS(=O)(=O)c2cccs2)c1,1.01,-0.85% (inactive)
Cc1ccc(-c2noc(CN3CCC(C(N)=O)CC3)n2)cc1,0.997,0.25% (inactive)
CCN(CC)c1nc(N)c2c(N)n(-c3ccccc3C)c(=S)c(C#N)c2c1C#N,0.823,17.8% (inactive)
Cc1ccc(NC(=O)NCC2CCN(Cc3cc(C)ccc3Cl)CC2)c(C)c1,1.87,-86.8% (active)
CC(C)NC(=O)c1ccc(CNC(=O)OCC(F)(F)F)cc1,1.05,-5.05% (inactive)
